Screening data as filed in PubChem BioAssay.
Shown are actives, neighbours in structure and some others; about 3.1% of the full set was active somewhere.
ATG4B inhibitor: ATG4B protease inhibitors, primary screen, biochemical, fluorescence, uHTS; hit rate 0.51% among 340,000; AID 504462, 2011; Cysteine protease ATG4B (Homo sapiens), Q9Y4P1; inhibition, % at 8.33 µM; ATG4B cleavage of LC3-PLA2, NBD-HPC fluorescence, 1 h; in the data active = inhibition above about 40%
MEKK3 PB1 HTS: modulators of MEKK3-MEK5 PB1 binding, primary screen, biochemical, wildtype MEKK3, multiplex bead flow cytometry, Alexa488-MEK5; hit rate 1.4% among 290,000; binding response (% of control), % at 10 µM; bead-based flow cytometry, Alexa488-MEK5 binding to MEKK3; actives lie on both sides; 0 = blocked by unlabeled MEK5, 100 = vehicle; Mitogen-activated protein kinase kinase kinase 3 (Homo sapiens), Q99759; AID 1529, 2009;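 active = binding response more than 3 SD above or below the average of its plate-row segment, actives on both sides; inconclusive = wells at one plate position flagged as instrument error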;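 also: Alexa488 bead fluorescence after subtracting the streptavidin-only scavenger bead signal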
UBC13 inh: UBC13 polyubiquitin chain formation inhibitors, primary screen, biochemical, TR-FRET, uHTS | Ubiquitin-conjugating enzyme E2 N (Homo sapiens), P61088 | inhibition, % at 20 µM | hit rate 0.47% among 330,000 | AID 485273, 2010; in the data active = inhibition above about 45%, passing the limit was not always enough; inconclusive = no clear call, values can overlap the other calls
MEKK2wt PB1 HTS: modulators of MEK5 binding to wildtype MEKK2, primary screen, biochemical, multiplex bead flow cytometry, Alexa488-MEK5 | Mitogen-activated protein kinase kinase kinase 2 (Homo sapiens), Q9Y2U5 | Alexa488-MEK5 binding to MEKK2 WT; actives lie on both sides | AID 1531, 2009 | binding response (% of control), % at 10 µM | hit rate 1.1% among 290,000; in the data active = binding response below about 67% or above about 130%; inconclusive = no clear call, values can overlap the other calls; inactive = in between
PREPL inh: PREPL enzyme inhibitors, primary screen, biochemical, fluorescence polarization; AID 2751, 2010; inhibition, % at 5.96 µM; Prolyl endopeptidase-like (Homo sapiens), Q4J6C6; hit rate 0.68% among 320,000; recombinant PREPL, fluorescence polarization activity-based probe; in the data active = inhibition above about 43%;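 also: 0% = enzyme with DMSO and 100% = wells lacking enzyme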
Target sequence (Q4J6C6 whole entry, looked up): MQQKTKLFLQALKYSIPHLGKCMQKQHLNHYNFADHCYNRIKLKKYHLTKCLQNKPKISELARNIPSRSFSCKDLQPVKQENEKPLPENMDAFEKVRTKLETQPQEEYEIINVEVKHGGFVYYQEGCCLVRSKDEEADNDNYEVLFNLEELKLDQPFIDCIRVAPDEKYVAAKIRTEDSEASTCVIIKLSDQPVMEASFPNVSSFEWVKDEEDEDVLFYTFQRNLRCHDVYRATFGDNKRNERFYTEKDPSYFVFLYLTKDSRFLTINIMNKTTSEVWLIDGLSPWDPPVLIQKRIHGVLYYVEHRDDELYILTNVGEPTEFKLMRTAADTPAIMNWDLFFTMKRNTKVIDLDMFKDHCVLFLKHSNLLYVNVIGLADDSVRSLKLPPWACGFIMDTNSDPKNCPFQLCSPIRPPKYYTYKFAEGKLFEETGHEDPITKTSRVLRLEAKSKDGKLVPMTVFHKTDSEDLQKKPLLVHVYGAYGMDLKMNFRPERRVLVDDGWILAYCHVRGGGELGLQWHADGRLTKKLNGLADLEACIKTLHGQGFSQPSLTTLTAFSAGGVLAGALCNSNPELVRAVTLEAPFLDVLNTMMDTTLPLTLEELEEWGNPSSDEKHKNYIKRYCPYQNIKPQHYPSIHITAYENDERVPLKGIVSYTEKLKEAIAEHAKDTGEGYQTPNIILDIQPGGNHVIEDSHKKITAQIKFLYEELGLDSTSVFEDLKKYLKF
MEKK2mut PB1 HTS: MEK5 binding signal on mutant MEKK2 PB1, primary screen, biochemical, multiplex bead flow cytometry, Alexa488-MEK5. Alexa488-MEK5 binding to MEKK2 mutant. percent response, % at 10 µM. hit rate 0.35% among 290,000; in the data active = percent response above about 24%, passing the limit was not always enough
Casp3 counter: CASP3 inhibitor validation, counterassay for project on UBE2N polyubiquitination blockers, biochemical, one dose; hit rate 4% among 1,400; shares compounds with UBC13 inh; Recombinant caspase-3, Caspase-Glo 3/7 luminescence, 60 min; inhibition, % at 20 µM;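 active = mean inhibition across replicates above about 26%, limit read from the data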;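 also: plate controls were DMSO with caspase-3 for no effect and DMSO wells lacking enzyme for full effect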
UBC13 conf: UBC13 polyubiquitination inhibitors, single-point retest, confirmation, biochemical, TR-FRET, single concentration | shares compounds with UBC13 inh | inhibition, % at 10 µM | hit rate 68% among 1,400; in the data active = inhibition above about 45%; inconclusive = no clear call, values can overlap the other calls
Active calls of the source: *; ? = inconclusive; . = no result shown.

SMILES	ATG4B inhibitor	MEKK3 PB1 HTS	UBC13 inh	MEKK2wt PB1 HTS	PREPL inh	MEKK2mut PB1 HTS	Casp3 counter	UBC13 conf
CCN(CC)CCN(Cc1cc2cc3c(cc2[nH]c1=O)OCO3)C(=S)NCCCN(C)C	-2	107	3	119	17	9	.	.
CCOc1ccc(S(=O)(=O)Nc2cc(SCC(=O)O)c(O)c3ccccc23)cc1	-21	107	.	105	.	7	.	.
O=[N+]([O-])c1ccc2[nH]c(O)c(N=NC(=S)NCC3CCCO3)c2c1 (stereo not given)	-9	92	91*	94	9	-4	4	94*
CCCCOC(=O)c1ccc(NC(=O)C(=O)NCc2ccncc2)cc1	1	96	1	107	-3	8	.	.
CC(C)c1c(C(=O)N/N=C/c2ccc3c(c2)OCO3)nnn1-c1nonc1N	-12	98	-3	100	2	-1	.	.
COc1ccc(C(=O)CCC(=O)N2CCN(c3cc(C)ccc3C)CC2)cc1	4	105	-4	105	12	3	.	.
Cc1ccc(-c2cc3nc(C)cc(C)n3n2)cc1	-20	89	9	89	5	-7	.	.
O=C(CCS(=O)(=O)c1ccc(Br)cc1)NCCC1=CCCCC1	-1	102	-4	103	-9	2	.	.
CCC(C)N1CCC(Oc2ccc(C(=O)NCc3ccccn3)cc2)CC1 (stereo not given)	3	97	-8	102	-11	2	.	.
CCC(C(=O)Nc1cccc(C(F)(F)F)c1)c1ccccc1 (stereo not given)	2	104	4	108	13	5	.	.
COc1ccc(C)c2sc(N(CCCN(C)C)C(=O)c3ccc(S(=O)(=O)N(C)C)cc3)nc12	-11	94	49*	111	8	3	-5	54*
CCN1C(=O)c2cccc3c(NC(=O)c4ccc(S(=O)(=O)N5CCOCC5)cc4)ccc1c23	-11	99	70*	100	10	-4	-2	83*
Cc1ccccc1C(=O)N1CCN(c2ccc(NC(=S)NC(=O)c3cccs3)cc2)CC1	-16	103	86*	98	23	-2	2	85*
COc1ccc(C(=O)NC(=S)NNC(=O)c2ccc(NC(C)=O)cc2)cc1Br	-6	97	71*	96	-7	-7	1	104*
CCN(CC(=O)Nc1ccccc1C(F)(F)F)C(=O)C1CC(=O)N(Cc2ccccc2)C1 (stereo not given)	0	.	10	.	-12	.	.	.
COC(=O)c1ccc(CNC(=O)C23CC4CC(CC(C4)C2)C3)cc1	-7	101	-2	96	12	6	.	.
CC(=O)c1ccc(OCC(O)CN2CCN(CCN3C(=O)c4cccc5cccc(c45)C3=O)CC2)cc1 (stereo not given)	20	102	96*	105	3	1	-2	103*
COc1cc(C2C(C#N)=C(N)Oc3n[nH]c(-c4cccs4)c32)cc(OC)c1O (stereo not given)	2	98	84*	97	0	4	0	88*
Cc1nc2[nH]c(=O)n(O)c(=O)c2s1	1	.	.	.	.	.	.	.
COc1ccc(NS(=O)(=O)c2cc(NC(=O)c3cc(F)c(F)cc3Cl)ccc2N2CCOCC2)cc1	-8	.	-5	.	7	.	.	.
CCN(C(=O)CN1C(=O)NC2(CCc3ccccc32)C1=O)C1CCCCC1 (stereo not given)	6	.	2	.	3	.	.	.
CCOC(=O)c1sc2nc(C3CC3)cc(-c3ccc(OC)cc3)c2c1N	-6	96	48*	100	19	7	-3	?
COc1ccc(N(C(=O)c2snc(C(N)=O)c2N)C(C(=O)NC2CCCC2)c2ccc3ncccc3c2)cc1 (stereo not given)	0	100	48*	96	26	-1	-1	48*
N#C/C(=C/C1=C(N2CCOCC2)C(=C/c2ccc(Cl)cc2)/CC1)C(=O)Nc1ccccc1F	-6	.	.	.	.	.	.	.
CC(C)Cn1cc(C(=O)NCCCN2CCCC2=O)c2c3ccccc3n(C)c2c1=O	0	96	28	95	2	2	.	.
SMILES	ATG4B inhibitor	MEKK3 PB1 HTS	UBC13 inh	MEKK2wt PB1 HTS	PREPL inh	MEKK2mut PB1 HTS	Casp3 counter	UBC13 conf
CCCOc1ccc(C(=O)NNC(=S)NC(=O)CC)cc1	7	97	66*	94	15	-4	0	83*
COc1ccc2[nH]c(C)c(CCNC(=S)Nc3cc(C)cc(C)c3)c2c1	-8	104	5	100	12	-4	.	.
CCNC(=S)N=Nc1c(O)[nH]c2ccc([N+](=O)[O-])cc12	0	100	45*	98	15	-2	1	60*
Cc1cc(C)c2sc(N(CCCN(C)C)C(=O)c3ccc(S(=O)(=O)N(C)C4CCCCC4)cc3)nc2c1	3	.	58*	.	20	.	-3	97*
COc1ccc(NC(=O)CN2C(=O)COc3ccc(S(=O)(=O)N4CCCCC4)cc32)c(OC)c1	2	99	-6	102	4	1	.	.
CCNC(=S)NNC(=O)c1ccccn1	-4	110	90*	106	12	3	-1	87*
Cn1c(SCC(=O)c2ccc(F)cc2)ncc(C(=O)Nc2ccccc2)c1=O	-7	.	58*	.	-7	.	79*	69*
C#CCOCCOCCOCCNc1nc(N2CCN(C(=O)C([C@@H](C)O)n3cc([C@@H](N)CCCCN)nn3)CC2)nc(N2CCN(C(=O)[C@H](CCCCN)n3cc([C@@H](N)CC(N)=O)nn3)CC2)n1 (stereo not given in full)	-7	.	103*	.	7	.	1	106*
CC(C)OCCCNc1nc2c(-c3ccccc3)nnn2c2ccccc12	.	113	46*	97	-1	-4	-4	41
CCC[C@@H]1C[C@@H](C(=O)NC(C(C)Cl)[C@H]2O[C@H](SC)[C@H](O)[C@@H](O)[C@H]2O)N(C)C1 (stereo not given in full)	-1	103	8	104	-2	5	.	.
O=C1NC(=O)c2c(Br)c(Br)c(Br)c(Br)c21	5	.	.	.	.	.	.	.
O=C(CCc1ccccc1)NNC(=O)c1ccccn1	-2	83	50*	83	-5	-20	2	64*
